# Rows were chosen to be rich in hits. Some 10% of all compounds tested hit in one or more screens of this group.
# GPT2 inhibitor: inhibitors of human GPT2 alanine aminotransferase; Recombinant GPT2, coupled pyruvate oxidase/HRP Amplex Red fluorescence; actives 0.25% (n = 100,000); Potency, µM (titrated, usually from 57.7 µM), for the others: at the highest dose activity change, negative = inhibition, most hits filed as inhibitors; Q8TD30; AID 1671188; note: % is set by controls: 0 for no effect and ±100 for the full control effect; nearly all actives have a fitted effect of over 60% in size
#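 GPT2 10ng/uL, a-KG 250uM, L-Ala 2mM, HEPES pH7.5 + 0.0001% Tween; 30 min RT. Then Amplex mix (PO/HRP/ThPP), 30 min RT dark, fluorescence. AOA 50uM used as positive control.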
# hNpr1 antagonist: human Npr1 receptor antagonism; Potency, µM (doses to about 46.3 µM), for inactives: at the highest dose activity change, negative = inhibition, hits mostly inhibitors; actives 1.6% (n = 76,000); AID 1347048; HEK293 hNpr1 GloSensor cGMP, ANP-stimulated luminescence; calls by dose curve; note: % is set by controls: 0 for no effect and ±100 for the full control effect; nearly all actives have a fitted effect of over 60% in size
#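 HEK293 cells stably expressing human Npr1 and cGMP GloSensor pGS-40F, loaded 2 h with 2% GloSensor reagent, given compound 30 min at room temperature. Luminescence read before and 20 min after 0.1 nM hNppA.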
# HEK cytotox: kills HEK 293 cells. actives 6.6% (n = 94,000). HEK 293 viability, ATP luminescence (CellTiter-Glo), 48-72 h. Potency, µM (series often up to 115 µM), for the others: top-dose activity change, negative = cytotoxicity, hits mostly inhibitors; note: % is set by controls: 0 for no effect and ±100 for the full control effect; nearly all actives have a fitted effect of over 60% in size
#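 Cells seeded first (HEK 293, 250 cells/well), then compound added by pintool. Incubation ran 48 or 72 hr at 37 degree Celsius. CellTiter-Glo was added and luminescence imaged after 10 min at room temperature.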
# FLuc inh-1: inhibitors of firefly (Photinus pyralis) luciferase; purified P. pyralis luciferase, luminescence, biochemical; P08659; AID 1347043; Potency, µM (doses to about 115 µM), usual class: inhibitors; actives 2.5% (n = 76,000); note: % is set by controls: 0 for no effect and ±100 for the full control effect; nearly all actives have a fitted effect of over 65% in size
# Target sequence (P08659 whole entry, looked up): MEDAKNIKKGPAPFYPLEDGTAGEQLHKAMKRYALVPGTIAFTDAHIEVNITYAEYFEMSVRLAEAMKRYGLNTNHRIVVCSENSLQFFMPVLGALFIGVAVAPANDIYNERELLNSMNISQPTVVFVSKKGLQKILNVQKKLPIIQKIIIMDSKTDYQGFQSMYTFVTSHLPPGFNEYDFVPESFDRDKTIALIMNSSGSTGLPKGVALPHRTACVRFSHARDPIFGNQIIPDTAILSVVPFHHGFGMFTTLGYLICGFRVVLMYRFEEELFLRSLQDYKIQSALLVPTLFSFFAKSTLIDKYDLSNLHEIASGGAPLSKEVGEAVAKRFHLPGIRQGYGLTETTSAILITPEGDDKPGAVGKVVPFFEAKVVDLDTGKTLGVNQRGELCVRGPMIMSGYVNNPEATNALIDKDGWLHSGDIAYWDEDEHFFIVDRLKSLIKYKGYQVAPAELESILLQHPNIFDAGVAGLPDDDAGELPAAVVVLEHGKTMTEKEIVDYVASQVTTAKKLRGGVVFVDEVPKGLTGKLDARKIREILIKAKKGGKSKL
#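 Purified 10nM P. pyralis luciferase with 10uM D-luciferin and 10uM ATP in 50mM Tris acetate pH 7.5, 10mM Mg acetate, 0.01% Tween-20, 0.05% BSA. qHTS titration; luminescence read by CCD imager.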
# NIH3T3 tox: cytotoxic compounds in NIH 3T3 cells. NIH 3T3 viability, CellTiter-Glo ATP luminescence, 48-72 h. actives 4.3% (n = 94,000). Potency, µM (doses to about 96.7 µM), inactives show at the highest dose activity change, negative = cytotoxicity, usual class: inhibitors; note: % is set by controls: 0 for no effect and ±100 for the full control effect; nearly all actives have a fitted effect of over 55% in size
#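 NIH 3T3 cells at 400 cells/well received 23 nL of compound by pintool and were incubated 48 or 72 h at 37 °C. Viability was read as ATP-coupled CellTiter-Glo luminescence.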
# FLuc SDR no ATP: firefly luciferase binding stabilization, ATP absent; shares compounds with FLuc inh-1; Purified FLuc-C-HiBiT, Nano-Glo HiBiT luminescence, no ATP; Potency, µM (doses to about 32.7 µM), without a hit: at the top dose activation (signal gain), hits mostly activators; actives 7.8% (n = 1,300); note: nearly all actives have a fitted effect of over 55% in size
# FLuc SDR ATP: firefly luciferase binding stabilization, ATP added; purified FLuc-C-HiBiT + ATP, HiBiT complementation luminescence; AID 1963319; shares compounds with FLuc inh-1; actives 8.7% (n = 1,300); Potency, µM (titrated, usually from 32.7 µM), inactives show at the top dose activation (gain of signal), usual class: activators;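 note: signal reports ligand binding via conformational change of the enzyme rather than luciferase catalysis; % of control where 0% means no effect; nearly all actives have a fitted effect of over 55% in size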
# FLuc inh-2: blocks firefly luciferase enzymatic activity | shares compounds with FLuc inh-1 | purified FLuc-C-HiBiT enzyme, luciferin luminescence | Potency, µM (highest dose often 32.7 µM), for inactives: top-dose activity change, negative = inhibition, hits mostly inhibitors | actives 42% (n = 1,300) | AID 1963320; note: % is set by controls: 0 for no effect and ±100 for the full control effect; nearly all actives have a fitted effect of over 70% in size
# Active calls of the source: *; i = inactive; ? = inconclusive; · = not tested or not shown; [ ] = dose if it differs, or a comment. Unless noted, calls come from the whole dose curve; as a rule, active = well fitted curve in the direction sought with a large enough effect; inconclusive = small, poorly fitted or top-dose-only effect, or another doubt; inactive = no such curve, though single readings can be large; an effect the other way counts as inactive or inconclusive. Potency is the fitted concentration of half-maximal effect.
SMILES,GPT2 inhibitor,hNpr1 antagonist,HEK cytotox,FLuc inh-1,NIH3T3 tox,FLuc SDR no ATP,FLuc SDR ATP,FLuc inh-2
O=C(CNC(=O)c1ccc(-c2cccc(C(F)(F)F)c2)cc1)NCc1cccs1,0.4%,·,?,·,?,·,·,·
CCOC(=O)c1ccc(NC2SC(=O)N(Cc3cccc(C(=O)O)c3)C2=O)cc1 (stereo unspecified),·,·,·,·,·,14.3%,?,?
COc1ccc(NC(=O)Nc2cccc(-c3ccc(N4CCCCC4)nn3)c2)c(OC)c1,i,7.94µM*,?,0.316µM*,-17.9%,?,?,0.989µM*
Cc1nn(-c2ccc(C(C)(C)C)cc2)c(C)c1[C@@H]1C=C[C@@H](NC(=O)COCC(=O)O)C1,i,-1.9%[70.6 µM],2.7%[172 µM],22.4µM*,?,27.6%[49.3 µM],17.6%[49.3 µM],?
Cc1ccc(Cl)cc1-n1nnc(-c2nsc(NC(=O)c3ccccc3Cl)n2)c1C,·,·,·,·,·,10.8%,8.7%,-5.6%
CN1C[C@@H](NS(=O)(=O)c2ccc(C#N)cc2)C[C@H]1c1nc(-c2ccc(Cl)cc2)no1,i,?,?,10µM*,?,3.8%,4.1%,?
Fc1ccc(-n2ncc3c(N4CCCCC4)nc(NN4CCOCC4)nc32)cc1,·,·,·,·,·,11.1%,7.6%,3.2%
CC(C)(C)C1CCc2nc(NC(=O)c3cccc(Cl)c3)sc2C1 (stereo unspecified),·,·,·,·,·,17.3%,16.3%,2.48µM*
O=S(=O)(Cc1ccccc1)NC[C@H]1Cn2cc(-c3ccccc3)nc2CO1,-3.8%[88.5 µM],4.8%[70.6 µM],?,?,-17.9%[138 µM],·,·,·
O=C1Cc2c(-c3cccc4ccccc34)n[nH]c2CN1CCOc1ccccc1,-17.0%[88.5 µM],?,44.7µM*,10µM*,44.7µM*,6.5%[49.3 µM],10.2%[49.3 µM],?
Cn1ncc2c(C(=O)NCc3ccc(F)cc3F)cc(-c3ccc(C(F)(F)F)cc3)nc21,·,·,-2.8%,·,-26.2%,·,·,·
Cc1ccc(-n2ncc3c(N4CCN(C)CC4)ncnc32)cc1,·,·,·,·,·,22.8%,?,5.56µM*
COc1cccc(CN2CCCCCNC(=O)CC2c2ccccc2)c1OC (stereo unspecified),-19.3%,1.7%,?,i,?,·,·,·
NC(=O)C1CCN(c2ncnc3c2cnn3-c2cccc(Cl)c2)CC1,·,·,·,·,·,17.2%,11.5%,-17.8%
COc1ccc(NC(=O)C2CCN(C(=O)c3ncn4c3COC(c3ccccc3)C4)CC2)cc1OC (stereo unspecified),i,-2.1%,12.4%,5.62µM*,0.3%,12.8%,?,3.51µM*
CN(Cc1ccccc1)Cc1cn([C@H]2CO[C@H]3[C@@H]2OC[C@@H]3NS(=O)(=O)c2cccs2)nn1,i,2.6%,?,i,?,·,·,·
Cc1ccc(NC(=O)C2CCN(C(=O)c3ncn4c3COC(c3ccccc3)C4)CC2)cc1C (stereo unspecified),-2.3%,6.4%,4.9%,3.98µM*,i,13.7%,?,?
Nc1cccn2nc(-c3cccnc3)nc12,?,-6.4%,i,?,-14.4%,·,·,·
O=C(Nc1cccc(Cl)c1)c1cc(-c2ccc3c(c2)OCCO3)on1,·,·,·,·,·,?,?,0.624µM*
Cc1cc(C(F)(F)F)nn1CC(=O)NCCc1ncc(C)n1C(C)C,i,·,i,·,-0.5%,·,·,·
COc1ccccc1Cn1c(=O)c(C(=O)NCCSC)nc2cccnc21,-6.3%,·,0.8%,·,?,·,·,·
COc1ccc(NC(=O)N2CCc3c(C(=O)N(C)C)cccc32)cc1,i,3.98µM*,?,0.251µM*,?,?,0.157µM*,0.111µM*
CCn1c(=O)c(-c2ccn[nH]2)cc2c(C)nc(N)nc21,i,·,·,·,·,·,·,·
CCc1ccc(-n2nc(CO)c(C(=O)NC)n2)cc1,·,·,·,·,·,?,18.9%,?
CC(=O)NC1(C)CCN(Cc2cccc(-c3ccc4c(ccn4C)c3)c2)C1 (stereo unspecified),2.3%[88.5 µM],?,89.1µM*,14.1µM*,79.4µM*,14.7%[49.3 µM],?,10.1µM*
SMILES,GPT2 inhibitor,hNpr1 antagonist,HEK cytotox,FLuc inh-1,NIH3T3 tox,FLuc SDR no ATP,FLuc SDR ATP,FLuc inh-2
O=C(Cc1ccccc1)NC1CCN(c2ccnc3ccnn23)C1 (stereo unspecified),-7.0%[88.5 µM],·,?,·,?,·,·,·
COc1cccc(C(=O)Nc2cccc(OCc3cc(=O)n4c5c(sc4n3)CCCC5)c2)c1,·,·,·,·,·,21.2%,11.0%,?
Cc1ccc(Cl)cc1NC(=O)c1cc(-c2ccc3c(c2)OCCO3)on1,·,·,·,·,·,?,?,1.76µM*
CCOc1ccccc1CNC(=O)C1CCN(C(=O)c2ncn3c2COC(c2ccccc2)C3)CC1 (stereo unspecified),i,-11.8%,-5.3%,3.98µM*,-21.1%,11.7%,2.21µM*,3.13µM*
C[S+](=O)([O-])CCn1ncc2cc(OCc3cccc(-c4cccnc4)c3)ccc21,-5.7%[88.5 µM],28.2µM*,79.4µM*,5.01µM*,?,22.9%[49.3 µM],?,16.1µM*
CC1(C(=O)N2CCOCC2)CN(Cc2ccccc2)Cc2ccc(Nc3ccccc3)nc21 (stereo unspecified),?,-11.2%,?,i,?,·,·,·
Cc1ccc(C2=CC(c3ccccc3C)n3c(nc4ccccc43)N2)cc1 (stereo unspecified),·,·,·,·,·,?,?,4.42µM*
COc1ccc(C(=O)N[C@@H]2CN(C(=O)Nc3ccc(OC(F)(F)F)cc3)CCC[C@H]2O)cc1,?,?,39.8µM*,8.91µM*,44.7µM*,16.3%,12.3%,?
COCCNC(=O)c1c(C)noc1-c1cc(OC)c(OC)c(OC)c1,-2.4%,3.6%,-0.9%,i,-3.8%,·,·,·
Cn1nccc1C(=O)N1CC(c2ncc3c(-c4ccccc4)nccn23)C1,-13.9%[88.5 µM],-6.5%[70.6 µM],?,i,-21.6%[138 µM],·,·,·
COc1ccc(CN2CCc3nc(C(=O)Nc4cccnc4)oc3CC2)cc1OC,-6.6%[88.5 µM],-16.8%[70.6 µM],?,i,?,·,·,·
O=C1NC2(CCN(Cc3ccc(OC(F)(F)F)cc3)C2)Oc2ccccc21 (stereo unspecified),3.0%,7.7%,?,i,?,·,·,·
O=C(NC1CC1)[C@@H]1CN(Cc2ccc(OC(F)(F)F)cc2)C[C@H]1CO,4.3%,-0.7%,?,i,-25.6%,·,·,·

# High-throughput results as filed in PubChem BioAssay.
